# Measured values taken from the supplement of paper PMC6555819.
# Key:
# Assay in all cases: PBM binding z-score (relative to random genomic background probes); higher = stronger binding; sequences stand for … in GC…GCGATTGACAGCGTAGAATGAAGG
# [1] = system: FXR:RXRa (NR concentration 270 nM, RXRa partner concentration 90 nM)
# In short: (§1)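 Probes were double-stranded and carried 34-nt variable regions with direct-repeat seeds, single-nucleotide variants, half-site ablations and random human genomic background sequences, printed on custom Agilent 4×180K protein-binding microarrays. Arrays were incubated 1 h with ligand-free nuclear receptor dimers in PBS pH 7.4, 2% milk, 0.02% Triton X-100, 1 mM DTT, 0.2 mg/mL BSA and 0.4 mg/ml salmon testes DNA. Antibodies against each partner (one per run) detected binding, and scanned fluorescence was regression-normalized. Binding z-scores use the random background probes as reference.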
# [2] = system: LXRa:RXRa (NR concentration 270 nM, RXRa partner concentration 90 nM)
# In short: as §1
# [3] = system: LXRa homodimer (NR concentration 270 nM)
# In short: as §1
# [4] = system: LXRb:RXRa (NR concentration 270 nM, RXRa partner concentration 90 nM)
# In short: as §1
# [5] = system: LXRb homodimer (NR concentration 270 nM)
# In short: as §1
# [6] = system: PPARa:RXRa (NR concentration 270 nM, RXRa partner concentration 90 nM)
# In short: as §1
# [7] = system: PPARg:RXRa (NR concentration 180 nM, RXRa partner concentration 90 nM)
# In short: as §1
# [8] = system: PPARg:RXRa 270nM:90nM, anti-RXR (NR concentration 270 nM, RXRa partner concentration 90 nM)
# In short: as §1
# [9] = system: PPARg:RXRa 30nM:10nM, anti-RXR (NR concentration 30 nM, RXRa partner concentration 10 nM)
# In short: as §1
# [10] = system: PPARg:RXRa 90nM:30nM, anti-RXR (NR concentration 90 nM, RXRa partner concentration 30 nM)
# In short: as §1
# [11] = system: PPARg:RXRa DBDmut IVT, anti-RXR (DBD mutation: RXRa K156A/R161A, NR concentration 270 nM, RXRa partner concentration 90 nM)
# In short: as §1
# [12] = system: PPARg:RXRa IVT, anti-PPARg (NR concentration 270 nM, RXRa partner concentration 90 nM)
# In short: as §1
# [13] = system: PPARg DBDmut:RXRa IVT, anti-PPARg (DBD mutation: PPARg1 K132A/R137A, NR concentration 270 nM, RXRa partner concentration 90 nM)
# In short: as §1
# [14] = system: PPARg DBDmut IVT, anti-PPARg (DBD mutation: PPARg1 K132A/R137A, NR concentration 270 nM)
# In short: as §1
# [15] = system: PPARg homodimer (NR concentration 180 nM)
# In short: as §1
# [16] = system: PXR:RXRa (NR concentration 270 nM, RXRa partner concentration 90 nM)
# In short: as §1
# [17] = system: PXR homodimer (NR concentration 270 nM)
# In short: as §1
# [18] = system: RARa:RXR (NR concentration 270 nM, RXRa partner concentration 90 nM)
# In short: as §1
# [19] = system: RARa homodimer (NR concentration 270 nM)
# In short: as §1
# [20] = system: RARb:RXRa (NR concentration 270 nM, RXRa partner concentration 90 nM)
# In short: as §1
Sequence,PBM binding z-score [1],PBM binding z-score [2],PBM binding z-score [3],PBM binding z-score [4],PBM binding z-score [5],PBM binding z-score [6],PBM binding z-score [7],PBM binding z-score [8],PBM binding z-score [9],PBM binding z-score [10],PBM binding z-score [11],PBM binding z-score [12],PBM binding z-score [13],PBM binding z-score [14],PBM binding z-score [15],PBM binding z-score [16],PBM binding z-score [17],PBM binding z-score [18],PBM binding z-score [19],PBM binding z-score [20]
ATCGAAACGTCGAAGGTGAGTATACCCACCCGAA,-0.17,-0.352,-0.345,-0.738,-0.334,-0.193,0.676,-0.0479,0.0501,-0.0142,-0.927,-0.0186,0.59,0.626,-0.242,-0.502,-0.249,-0.42,0.0263,0.237
CCTACTGGGCCAAAGCTCATTGATTCCAATGCTC,-0.596,-0.522,-0.451,-0.576,-0.796,1.48,2.63,4.26,2.45,3.85,4.44,3.69,-0.419,-0.625,-0.0929,-0.568,-0.291,-0.318,-0.841,-0.251
CGAACTAGGTCAATGACAGTGAATCTCCGCACGC,3.48,2.25,0.283,1.56,-0.147,4.35,6.92,5.8,2.99,5.2,7.95,7.88,1.44,0.0144,1.11,1.01,0.0387,1.71,0.201,3.68
TCTAGCAGCCCAGAGGGTCACTCAAGAGGTACGG,0.547,0.531,-0.652,1.01,-1.12,1.92,0.566,1.13,1.45,1.2,0.523,-0.253,-0.749,-0.961,0.154,1.3,-0.683,2.44,-0.794,1.81
TCTTGTAGATCTAAGGTTAAGAAAGCCGAAGCCT,0.97,0.808,0.287,1.16,-0.127,1.98,1.85,3.71,3.41,4.08,1.71,0.863,0.224,-0.213,0.385,0.921,-0.35,1.55,-0.0766,0.9
CCGACTGGGGTAAGGTTACCATAACGCACAGCCA,0.62,1.11,-0.0991,1.31,-0.565,2.14,2.11,2.5,0.595,1.71,1.25,2.26,-0.489,-1.25,0.783,0.899,-0.126,1.55,0.484,1.3
ACTAGCATGCCAAGGGTCACTCAAGATTAGTCCG,2.51,2.97,0.285,2.95,0.101,4.14,5.14,6.08,3.82,6.39,0.455,2.66,-0.409,0.469,2.73,3.31,-0.0678,4.02,0.721,3.38
GTACCTAGGTGAATAGGTCGTTGATGAGTAGGCG,0.327,0.577,-0.19,0.185,-0.886,1.93,1.83,2.16,0.782,1.89,2.96,3.55,-0.531,-0.303,0.221,0.327,-0.195,1.03,0.134,1.15
ATCGAAAGGCCGACGAGGTGAGTATACACCGTTT,0.135,-0.127,-0.565,-0.439,-0.414,-0.0782,0.686,-0.414,-0.0742,-0.119,-0.57,0.479,0.035,0.014,-0.108,-0.0744,-0.0811,0.0866,-0.372,1.33
TCTAGTTGGTCAAAGGTCACTCACTCGAAATGCG,5.38,5.18,3.77,5.13,2.23,6.16,11.5,10,10.6,12.1,3.67,6.11,2.62,1.66,4.97,5.78,1.56,7.3,3.14,4.93
CCTGCTAGGTCAGGGTCAGCTAATCTACAGTATG,3.6,2.42,-0.231,2.55,-0.944,3.92,2.82,3,0.682,1.83,3.18,3.55,-0.395,-0.875,0.967,2.73,-0.26,3.48,0.175,4.42
CTACCAAGGTGAACAATGTCGTTGATTACTATTC,0.559,0.263,0.0434,0.937,0.00375,1.37,0.621,0.75,0.226,0.326,2.67,2.51,0.151,0.164,0.475,0.327,-0.0411,0.755,0.471,1.67
TGTCAAAGTTCAAAGGTATCGTAAGTATCCACAC,6.52,6.21,4.75,3.88,1.73,5.28,7.79,7.23,4.93,6.44,-0.2,3.95,0.81,1.08,2.53,5.14,4.92,4.95,1.12,4.91
CCGAGTAGGTTATGGGTCATTCAGGCAACGGTGA,2.41,2.13,0.794,2.57,0.212,4.37,7.07,6.9,5.78,6.93,3.95,4.54,-0.0117,-0.483,1.77,2.17,0.442,3.06,1.09,2.3
